Experimental findings from PubChem BioAssay (Tox21) are described below.

Results filed as inconclusive are left out. Entries that show only a call come without a potency. Unmarked numbers belong to inactive results. Active and inactive are the calls of the source. Calls come from the whole dose curve; as a rule, active = well fitted curve in the direction sought with a large enough effect in the repeat runs; inconclusive = weak or mixed curves; inactive = no such curve, though single readings can be large; an effect the other way counts as inactive or inconclusive.
Note: nearly all actives have a fitted effect of over 50% in size.

A short description of the first experiment: qHTS RealTime-Glo MT Cell Viability Assay in HepG2 cells - 24 hour (AID 1224867). As to conditions: RealTime-Glo luminescence; series mostly up to 76.8 µM. In short, it runs like this: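 HepG2 cells were seeded at 600 cells/well together with NanoLuc luciferase and a cell-permeant prosubstrate, preincubated 5 h at 37 C/5% CO2, then pin-dosed with compounds in DMSO. Nonlytic luminescence from viable cells was read at each time point.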
For orientation: In qHTS, concentration-response curves come from the screen itself.
Turning to `CNC(=O)N(c1ccccc1)c1ccccc1`, the Potency result is “inactive”. As for `CC1(C)C(=O)N(Br)C(=O)N1Cl`, the Potency result was “inactive”. Still for that read-out and setting: the entry for `CCCCCCCCSCCO` is “inactive”; for `CC#N` it is “inactive”.

In the case of `NC(=O)Nc1ccc(Cl)cc1`, the Potency result is “inactive”.

Take `OC/C(Br)=C(\Br)CO`: the Potency entry was “inactive”. Take `CC1=CC(=O)CC(C)(C)C1(O)/C=C/C(C)=C\C(=O)O` (centres undefined): the Potency result is “inactive”.

`CCCOC(=O)c1ccc(N)cc1`: the Potency result is “inactive”.

On to `CCCCC(CC)CNCC(CC)CCCC` (centres undefined), for which the Potency entry is “inactive”. On the same count and under the same terms, under `O=C(CCC1CCN(Cc2ccccc2)CC1)c1ccc2c(c1)NCCCC2` stands “inactive”; under `CC(=O)OCC(=O)[C@H]1CC[C@H]2[C@@H]3CCC4=CC(=O)CC[C@]4(C)[C@H]3CC[C@]12C`, “inactive”; under `COC(=O)c1cc(Cl)ccc1NS(=O)(=O)C(F)(F)F`, “inactive”.

For `CC(=O)CC(c1ccc([N+](=O)[O-])cc1)c1c(O)c2ccccc2oc1=O` (centres undefined), the Potency entry is “inactive”.

For `CCOC(=O)c1ccccc1OC`, the Potency entry is “inactive”. Consider `c1cnc2c(n1)CCCC2`, for which the Potency result is “inactive”.

For `CO[C@H]1O[C@H](CO)[C@@H](O)[C@H](O)[C@H]1O`, the Potency result is “inactive”. On the same count and under the same terms, the entry for `O=C(/C=C/c1ccccc1)OCCCc1ccccc1` is “inactive”.

For the compound `C=CCCCCCCCCCCCCCCCC`, the activity change, negative = cytotoxicity was 0.0094% [at 6.97 µM].

`CCCCC(=O)O[C@]1(C(=O)CO)CC[C@H]2[C@@H]3CCC4=CC(=O)CC[C@]4(C)[C@H]3[C@@H](O)C[C@@]21C`: the Potency entry is “inactive”. Regarding `NC(=O)N(O)[C@@H]1C=C[C@H](Oc2cccc(Oc3ccc(F)cc3)c2)C1`, the Potency entry is “inactive”. Same read-out and setting: under `CC1CC(O)CC(C)(C)C1` (centres undefined) stands “inactive”.

Take `N#C[C@@H]1C[C@@H]2C[C@@H]2N1C(=O)[C@@H](N)C12CC3CC(CC(O)(C3)C1)C2`: the Potency entry was “inactive”.

For the compound `O=Cc1c(Cl)cccc1Cl`, the Potency result was “inactive”.

For the compound `CC1(C)O[C@@H]2C[C@H]3[C@@H]4CCC5=CC(=O)C=C[C@]5(C)[C@H]4[C@@H](O)C[C@]3(C)[C@]2(C(=O)CO)O1`, the Potency result is “inactive”. Take `CCCCCCCCCCCCCCCCBr`: the activity change, negative = cytotoxicity was 2.08% [at 15.8 µM]. In the case of `CCCCCCOC(=O)C(C)C`, the Potency entry is “inactive”.

As to `COC(=O)c1cc(S(N)(=O)=O)ccc1OC`, the Potency result was “inactive”. On the same count and under the same terms, under `C=CC(C)(O)CCCC(C)CCCC(C)CCCC(C)C` (centres undefined) stands “inactive”. Still for that read-out and setting: under `CN1C(=O)CC(C)(c2ccccc2)C1=O` (centres undefined) stands “inactive”. Take `C[C@]12CCC(=O)C=C1C=C[C@@H]1[C@@H]2CC[C@@]2(C)[C@H]1CC[C@@]21CCC(=O)O1`: the Potency entry was “inactive”. Consider `Cc1occc1C(=O)Nc1ccc(C(=O)N2CCC(F)(F)/C(=C\C(=O)N3CCC(N4CCCCC4)CC3)c3ccccc32)cc1`, for which the Potency entry was “inactive”. Take `CCCC1C(CC)=CC(CC)=CN1c1ccccc1` (centres undefined): the Potency result was “inactive”.

On to `CC(=O)[C@H]1CC[C@H]2[C@@H]3C[C@H](C)C4=CC(=O)CC[C@]4(C)[C@H]3[C@@H](O)C[C@]12C`, for which the Potency entry was “inactive”.

As to `C=CC(=C)CCCC(C)(C)OC(C)=O`, the Potency entry was “inactive”. Still for that read-out and setting: the entry for `O=S1OCCO1` is “inactive”; for `C1COCO1` it is “inactive”; for `CC(=O)Nc1ccccc1C` it is “inactive”. Consider `COc1cc2[nH]c(=O)[nH]c(=O)c2cc1OC`, for which the Potency entry is “inactive”. On the same count and under the same terms, the entry for `N#C/C(=C1/SC[C@@H](c2ccc(Cl)cc2Cl)S1)n1ccnc1` is “inactive”.

A further experiment can be described thus: qHTS RealTime-Glo MT Cell Viability Assay in HEK293 cells - 32 hour (AID 1224868). For activity change, negative = cytotoxic: top concentration of the series differs between compounds. Note: potency is the fitted concentration of half-maximal effect. The settings on record: RealTime-Glo luminescence; series mostly up to 76.8 µM. In short, it runs like this:
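HEK293 cells were seeded at 600 cells/well together with NanoLuc luciferase and cell-permeant prosubstrate, preincubated 5 h at 37 C/5% CO2, then given compound in DMSO by pintool. Luminescence from viable-cell prosubstrate reduction was read repeatedly over 40 h.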
As for `CNC(=O)N(c1ccccc1)c1ccccc1`, the Potency result was “inactive”. Same read-out and setting: under `CC1(C)C(=O)N(Br)C(=O)N1Cl` stands “inactive”; under `CCCCCCCCSCCO`, “inactive”; under `CC#N`, “inactive”. The same measure, in the same setting: under `NC(=O)Nc1ccc(Cl)cc1` stands “inactive”; under `CC1=CC(=O)CC(C)(C)C1(O)/C=C/C(C)=C\C(=O)O` (centres undefined), “inactive”; under `CCCOC(=O)c1ccc(N)cc1`, “inactive”. Regarding `CCCCC(CC)CNCC(CC)CCCC` (centres undefined), the Potency entry is “inactive”. Consider `COC(=O)c1cc(Cl)ccc1NS(=O)(=O)C(F)(F)F`, for which the Potency entry is “inactive”. Take `CC(=O)CC(c1ccc([N+](=O)[O-])cc1)c1c(O)c2ccccc2oc1=O` (centres undefined): the Potency entry is “inactive”. As for `CCOC(=O)c1ccccc1OC`, the Potency entry is “inactive”.

On to `CO[C@H]1O[C@H](CO)[C@@H](O)[C@H](O)[C@H]1O`, for which the Potency result was “inactive”. In the case of `O=C(/C=C/c1ccccc1)OCCCc1ccccc1`, the Potency result is “inactive”. For `C=CCCCCCCCCCCCCCCCC`, the activity change, negative = cytotoxic is -11.9% [at 6.97 µM].

For the compound `CCCCC(=O)O[C@]1(C(=O)CO)CC[C@H]2[C@@H]3CCC4=CC(=O)CC[C@]4(C)[C@H]3[C@@H](O)C[C@@]21C`, the Potency entry is “inactive”. The same measure, in the same setting: the figure for `NC(=O)N(O)[C@@H]1C=C[C@H](Oc2cccc(Oc3ccc(F)cc3)c2)C1` is 17.4 µM (active); for `CC1CC(O)CC(C)(C)C1` (centres undefined) it is “inactive”. Same read-out and setting: under `N#C[C@@H]1C[C@@H]2C[C@@H]2N1C(=O)[C@@H](N)C12CC3CC(CC(O)(C3)C1)C2` stands “inactive”. On the same count and under the same terms, under `O=Cc1c(Cl)cccc1Cl` stands “inactive”; under `CC1(C)O[C@@H]2C[C@H]3[C@@H]4CCC5=CC(=O)C=C[C@]5(C)[C@H]4[C@@H](O)C[C@]3(C)[C@]2(C(=O)CO)O1`, “inactive”. Turning to `CCCCCCCCCCCCCCCCBr`, the activity change, negative = cytotoxic was 4.73% [at 15.8 µM]. In the case of `CCCCCCOC(=O)C(C)C`, the Potency entry is “inactive”. For `COC(=O)c1cc(S(N)(=O)=O)ccc1OC`, the Potency result was “inactive”.

Turning to `C=CC(C)(O)CCCC(C)CCCC(C)CCCC(C)C` (centres undefined), the Potency entry was “inactive”. The same measure, in the same setting: the entry for `CN1C(=O)CC(C)(c2ccccc2)C1=O` (centres undefined) is “inactive”. As to `C[C@]12CCC(=O)C=C1C=C[C@@H]1[C@@H]2CC[C@@]2(C)[C@H]1CC[C@@]21CCC(=O)O1`, the Potency result is “inactive”. Consider `CCCC1C(CC)=CC(CC)=CN1c1ccccc1` (centres undefined), for which the Potency was 13.8 µM (active). On to `C1COCO1`, for which the Potency entry was “inactive”.

On to `COc1cc2[nH]c(=O)[nH]c(=O)c2cc1OC`, for which the Potency entry is “inactive”. For the compound `N#C/C(=C1/SC[C@@H](c2ccc(Cl)cc2Cl)S1)n1ccnc1`, the Potency result was “inactive”.
